The values that follow come from PubChem BioAssay (EPA / NIEHS).

Results filed as inconclusive are left out. Active and inactive are the calls of the source. The calls were made as follows: active = hit-call score of the fitted dose curve at least 0.9, where 1 is the maximum; inconclusive = response in the unintended direction; inactive = score below 0.9.

Sequence of Glucocorticoid receptor (Homo sapiens) (P04150 whole entry, looked up): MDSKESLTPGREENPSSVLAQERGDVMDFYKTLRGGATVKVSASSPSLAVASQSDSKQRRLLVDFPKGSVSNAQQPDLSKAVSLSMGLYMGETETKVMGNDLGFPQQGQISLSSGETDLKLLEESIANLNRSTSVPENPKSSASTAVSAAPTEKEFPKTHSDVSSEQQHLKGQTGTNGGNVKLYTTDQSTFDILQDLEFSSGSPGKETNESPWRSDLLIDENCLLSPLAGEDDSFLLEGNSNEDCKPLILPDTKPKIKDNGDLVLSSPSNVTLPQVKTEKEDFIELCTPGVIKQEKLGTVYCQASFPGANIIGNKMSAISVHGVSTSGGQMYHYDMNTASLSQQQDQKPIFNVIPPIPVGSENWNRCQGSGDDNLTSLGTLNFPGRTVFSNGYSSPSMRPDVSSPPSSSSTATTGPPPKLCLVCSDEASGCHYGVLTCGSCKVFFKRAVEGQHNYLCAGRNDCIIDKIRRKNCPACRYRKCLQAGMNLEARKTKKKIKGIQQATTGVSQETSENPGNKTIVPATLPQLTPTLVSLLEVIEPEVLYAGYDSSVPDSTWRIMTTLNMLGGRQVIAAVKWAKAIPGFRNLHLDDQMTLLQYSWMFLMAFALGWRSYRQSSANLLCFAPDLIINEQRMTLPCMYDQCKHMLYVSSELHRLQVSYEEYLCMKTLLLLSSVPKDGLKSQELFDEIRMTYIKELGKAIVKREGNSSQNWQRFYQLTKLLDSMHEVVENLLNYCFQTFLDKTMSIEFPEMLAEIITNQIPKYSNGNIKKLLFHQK

This experiment deals with Glucocorticoid receptor (Homo sapiens) (UniProt P04150). Nature of the experiment: ATG_GR_TRANS: Attagene TRANS-FACTORIAL HepG2 Assay for human Glucocorticoid Receptor (GR) (AID 2282978).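 Also: activators score as hits since higher reporter transcript over DMSO is fitted.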 As to conditions: HepG2 Attagene TRANS GR reporter, mRNA transcription. The procedure:
ATG_TRANS is a cell-based, multiplexed-readout assay that uses HepG2, a human liver cell line, with measurements taken at 24 hours after chemical dosing in a 24-well plate.ATG_GR_TRANS is one of 30 assay component(s) measured or calculated from the ATG_TRANS assay. It is designed to make measurements of mRNA induction, a form of inducible reporter, as detected with fluorescence intensity signals by Reverse transcription polymerase chain reaction (RT-PCR) and Capillary electrophoresis technology.Data from the assay component ATG_GR_TRANS was analyzed into 1 assay endpoint. This assay endpoint, ATG_GR_TRANS, was analyzed in the positive analysis fitting direction relative to DMSO as the negative control and baseline of activity. Using a type of inducible reporter, measures of mRNA for gain-of-signal activity can be used to understand the reporter gene at the transcription factor-level as they relate to the gene NR3C1. Furthermore, this assay endpoint can be referred to as a primary readout, because this assay has produced multiple assay endpoints where this one serves a reporter gene function. To generalize the intended target to other relatable targets, this assay endpoint is annotated to the nuclear receptor intended target family, where the subfamily is steroidal.
Human liver HepG2 cells are transiently transfected with multiple reporter transcription units (MRTUs) in 6-well plates using FuGene 6 reagent (Roche; 3 ml FuGene/1 mg DNA). The MRTU constructs are regulated by a cis-regulating element (promoter). […] A major difference between the CIS and TRANS system is that in CIS activities of endogenous TFs are measured, whereas the TRANS assay evaluates changes in activities of exogenous, chimeric NR-Gal4 proteins. […] At the end of 24 hour incubation, total RNA was isolated using TriZol reagent (Invitrogen). The isolated RNA is then reverse-transcribed using oligo(dT) primer and Mo-MLV reverse transcriptase (Invitrogen) with DNAse I (Ambion) treatment for 30 min. The one-tenth of the produced cDNA was amplified by PCR using Taq DNA polymerase (Invitrogen) and two reporter sequence-specific primers. The PCR products were fluorescently labeled by primer extension with 6-arboxyfluorescein (6-FAM) 5'-labeled reporter sequence-specific primer (2 min at 95 C, 20 s at 68 C and 10 min at 72 C) and these products were digested with 5U of HpaI (New England Biolabs) for 2h at 37 C. The fragments were purified using Qiaquick PCR columns (Qiagen), analyzed on an ABI 3130xL genetic analyzer (Applied Biosystems) with peak positions identified by using a set of X-rhodamine (ROX)-labeled MapMarker1000 molecular weight standards (BioVentures). The raw capillary electrophoresis data was processed using Attagraph software (Attagene).
As for `c1ccc2c(c1)ccc1ccccc12`, the molecule was classed as inactive.
For `CC(C)(C)c1cccc(C(C)(C)C)c1O`, the result was inactive.
Turning to `Cc1cc(C)c(O)c(C)c1`, the result was inactive.
The same measure, in the same setting: as for `CCCOC(=O)c1ccc(O)cc1`, the entry is “inactive”.
On the same count and under the same terms, as for `N#C[C@@H]1CC(F)(F)CN1C(=O)CNC1CC2CCC(C1)N2c1ncccn1` (stereo not given in full), the entry is “inactive”; as for `ClC1=C(Cl)C(Cl)(Cl)C(Cl)=C1Cl`, “inactive”.
On the same count and under the same terms, with `C=C(C)C(=O)OCCC(F)(F)C(F)(F)C(F)(F)C(F)(F)C(F)(F)C(F)(F)F` the entry was “inactive”; with `NC(=O)N(O)[C@@H]1C=C[C@H](Oc2cccc(Oc3ccc(F)cc3)c2)C1`, “inactive”; with `O=C(O)Cc1cc(I)c(Oc2cc(I)c(O)c(I)c2)c(I)c1`, “inactive”.
On to `CCC(=C(c1ccc(O)cc1)c1ccc(OCCN(C)C)cc1)c1ccccc1`, for which the outcome was inactive.
Same read-out and setting: with `Cc1oc(-c2ccccc2)nc1CCOc1ccc(C[C@H](Nc2ccccc2C(=O)c2ccccc2)C(=O)O)cc1` the entry was “inactive”; with `CCc1nn(C2CCCCC2)c2cc(C3(C#N)CCC(C(=O)O)CC3)ccc12` (stereo not given), “inactive”.
As usually defined, the AC50 is the concentration giving half of the maximal activity seen. Consider `CCN(CC)CCNc1ccc(CNC=O)c2sc3ccc(OC)cc3c(=O)c12`, for which the AC50 is 1.85 µM (active).
As to `COc1ccc([N+](=O)[O-])cc1N`, the result was inactive.
The same measure, in the same setting: with `CC1=C(/C=C/C(C)=C/C=C/C(C)=C/C(=O)O)C(C)(C)CCC1` the entry was “inactive”.
In the case of `Cc1cc(CCN2CCN(c3nsc4ccccc34)CC2)cc2c1NC(=O)CC2(C)C`, the result was inactive.
In the case of `OCCC(F)(F)C(F)(F)C(F)(F)C(F)(F)C(F)(F)C(F)(F)F`, the result was inactive.
As to `CC(=O)NC1(c2cccc(F)c2)CCN(CC[C@@]2(c3ccc(Cl)c(Cl)c3)CN(c3ccccc3)C(=O)CO2)CC1`, the AC50 was 62 µM (active).
With `CC#C[C@]1(O)CC[C@H]2[C@@H]3CCC4=CC(=O)CCC4=C3[C@@H](c3ccc(N(C)C)cc3)C[C@@]21C`, the molecule was classed as inactive.
Still for that read-out and setting: with `CCCCCCCCCCCCc1ccccc1S(=O)(=O)O` the entry was “inactive”.
Regarding `COC(=O)CCCCC(=O)OC`, the outcome was inactive.
On the same count and under the same terms, with `CC(C)(C)c1cc(C(C)(C)C)c(O)c(C(C)(C)C)c1` the entry was “inactive”; with `O=C1OC2(c3ccccc31)c1cc(Br)c(O)c(Br)c1Oc1c2cc(Br)c(O)c1Br`, “inactive”; with `CCCCCCCCCCCCN1CCCC1=O`, “inactive”.
Regarding `O=C(O)c1ccccc1C(c1ccc(O)cc1)c1ccc(O)cc1`, the result was inactive.
Same read-out and setting: with `Oc1cc2ccccc2c2ccccc12` the entry was “inactive”; with `CCc1ccc(CCOc2ccc(CC3SC(=O)NC3=O)cc2)nc1` (stereo not given), “inactive”.
For the molecule `CCCCC[C@H](O)CC(=O)CCc1ccc(O)c(OC)c1`, the outcome was inactive.
Same read-out and setting: with `Nc1cccc2c(N)cccc12` the entry was “inactive”; with `NCC(F)(F)C(F)(F)C(F)(F)C(F)(F)C(F)(F)C(F)(F)C(F)(F)F`, “inactive”.
Consider `Oc1cccc(O)c1`, for which the call was inactive.
Regarding `CCCCCCCC(=O)O`, the call was inactive.
On the same count and under the same terms, as for `CCCOc1sc(C(=O)N2CCC(c3cc(CN)ccc3F)CC2)c(C)c1Br`, the entry is “inactive”; as for `OC1CCC(C2CCCCC2)CC1` (stereo not given), “inactive”.
Still for that read-out and setting: as for `COCC(C)O` (stereo not given), the entry is “inactive”.
The same measure, in the same setting: with `CCCCCCC(=O)O` the entry was “inactive”; with `Cc1ccc(S(=O)(=O)O)c(C)c1`, “inactive”.
For the molecule `CCCCC(CC)COC(=O)CCCCC(=O)OCC(CC)CCCC` (stereo not given), the molecule was called inactive.
The same measure, in the same setting: as for `CC[C@H](c1ccc(O)cc1)[C@@H](CC)c1ccc(O)cc1`, the entry is “inactive”; as for `CC(O)CO` (stereo not given), “inactive”.
